Experimental findings from paper PMC7862700, “An all-to-all approach to the identification of sequence-specific readers for epigenetic DNA modifications on cytosine” are described below.

This assay addresses T1, ELF3 (Homo sapiens, UniProt P78545 1-371).
T1 sequence: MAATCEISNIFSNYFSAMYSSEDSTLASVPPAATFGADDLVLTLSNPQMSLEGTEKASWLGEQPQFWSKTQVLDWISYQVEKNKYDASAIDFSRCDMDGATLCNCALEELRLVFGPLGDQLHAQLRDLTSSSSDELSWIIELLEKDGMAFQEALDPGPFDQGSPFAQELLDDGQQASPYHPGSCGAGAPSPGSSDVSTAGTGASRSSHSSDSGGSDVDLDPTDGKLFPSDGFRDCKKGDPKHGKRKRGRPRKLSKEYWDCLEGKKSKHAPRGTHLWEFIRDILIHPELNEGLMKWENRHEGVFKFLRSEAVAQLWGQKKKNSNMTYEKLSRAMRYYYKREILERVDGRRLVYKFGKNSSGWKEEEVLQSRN
The assay is described as follows: DAPPL (digital affinity profiling via proximity ligation, sequencing); 10 mM Tris-HCl pH 7.5, 50 mM NaCl, 1 mM DTT, 4% glycerol, room temperature, 30 min; GST-TFs on glutathione beads, 16-mer random dsDNA library, 0.1% formaldehyde crosslink after washing; high values mean tight binding. The note with it: protein: recombinant; tags: N-terminal GST; dsDNA, one strand shown. The method, boiled down: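 Human transcription factors fused to GST were expressed in yeast, captured on glutathione beads, given DNA barcodes and pooled with a GST-only negative control. Pools were incubated with 200 nmole of a 16-mer random double-stranded DNA library in Tris/NaCl/DTT/glycerol buffer at room temperature for 30 min. They were then washed, crosslinked with 0.1% formaldehyde, proximity-ligated (BsaI/T4 ligase, 1 h, 37 °C), PCR-amplified and sequenced on an Illumina NextSeq500. Binding signal is each 6-mer's read frequency for a factor divided by its frequency for the GST control.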
Take GACCTC: the binding signal is 1.45 fold enrichment (6-mer frequency, TF over GST control).
Regarding CGTTCC, the binding signal is 1.27 fold enrichment (6-mer frequency, TF over GST control).
In the case of ACTGGC it was 1.1 fold enrichment (6-mer frequency, TF over GST control); in that of ATGGAC, 1.42 fold enrichment (6-mer frequency, TF over GST control).
CAATTG: the binding signal was 1.32 fold enrichment (6-mer frequency, TF over GST control).
Then TGCCGA, with 1.16 fold enrichment (6-mer frequency, TF over GST control); and ACTCAC, with 1.31 fold enrichment (6-mer frequency, TF over GST control); and GCCTCA, with 1.34 fold enrichment (6-mer frequency, TF over GST control).
In the case of CGACCC it was 1.2 fold enrichment (6-mer frequency, TF over GST control); in that of CCACGC, 1.24 fold enrichment (6-mer frequency, TF over GST control).
In the case of TGTTCA it was 1.22 fold enrichment (6-mer frequency, TF over GST control); in that of GAAAAA, 1.2 fold enrichment (6-mer frequency, TF over GST control).
For the sequence TGTACA, the binding signal was 1.01 fold enrichment (6-mer frequency, TF over GST control).
With CGTCCT, the binding signal was 1.31 fold enrichment (6-mer frequency, TF over GST control).
GAAGCA: the binding signal was 1.27 fold enrichment (6-mer frequency, TF over GST control).
As to ACTGCC, the binding signal is 1.24 fold enrichment (6-mer frequency, TF over GST control).
Take TGCGTA: the binding signal is 1.01 fold enrichment (6-mer frequency, TF over GST control).
As to CGCGTC, the binding signal is 1.44 fold enrichment (6-mer frequency, TF over GST control).
For CCGACA, the binding signal is 1.18 fold enrichment (6-mer frequency, TF over GST control).
Regarding GCGTTC, the binding signal was 1.15 fold enrichment (6-mer frequency, TF over GST control).
Then GTACAT, with 1.28 fold enrichment (6-mer frequency, TF over GST control).
For the sequence CGACAT, the binding signal was 1.42 fold enrichment (6-mer frequency, TF over GST control).
Take CCTGCA: the binding signal was 1.68 fold enrichment (6-mer frequency, TF over GST control).
For TGCAAC, the binding signal was 1.42 fold enrichment (6-mer frequency, TF over GST control).
Take TGCCCC: the binding signal was 1.11 fold enrichment (6-mer frequency, TF over GST control).
Then TGACAT, with 1.25 fold enrichment (6-mer frequency, TF over GST control); and CCGTAC, with 1.33 fold enrichment (6-mer frequency, TF over GST control); and TGAAAC, with 1.42 fold enrichment (6-mer frequency, TF over GST control).
On to ACTGCG, for which the binding signal is 1.16 fold enrichment (6-mer frequency, TF over GST control).
For CCCTCA, the binding signal is 1.17 fold enrichment (6-mer frequency, TF over GST control).
Consider TGACCA, for which the binding signal is 1.11 fold enrichment (6-mer frequency, TF over GST control).
As to TCTGAC, the binding signal is 1.18 fold enrichment (6-mer frequency, TF over GST control).
As to ACGAAC, the binding signal is 1.22 fold enrichment (6-mer frequency, TF over GST control).
Then GAAGTT, with 1.82 fold enrichment (6-mer frequency, TF over GST control); and CCGGCA, with 1.31 fold enrichment (6-mer frequency, TF over GST control); and ACCGTC, with 1.15 fold enrichment (6-mer frequency, TF over GST control).
For CTGCCA, the binding signal was 1.22 fold enrichment (6-mer frequency, TF over GST control).
GTCTCT: the binding signal was 1.11 fold enrichment (6-mer frequency, TF over GST control).
As to GAAACT, the binding signal was 1.19 fold enrichment (6-mer frequency, TF over GST control).
